From PubChem BioAssay (NCI)
About 83,000 compounds went through this panel and 20% of them were active in at least one assay; those are over-represented in the sample as a whole.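 Testing used 96-well plates and a 48-hour single-concentration exposure. Example: -40 means 40% of the starting cells died.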 A number with no mark means an inactive call. Activity calls are given as the source filed them. The calls were made as follows: active = growth percent below 10; inactive = the rest.

Assays:
Assay in all cases: NCI-60 one-dose screen, 48 h (100 = growth as untreated, 0 = no growth, -100 = all killed)
Details in all cases: 10 µM unless noted
SK-MEL-2 melanoma = tested on: SK-MEL-2 melanoma
EKVX NSCLC = tested on: EKVX NSCLC
SN12C renal = tested on: SN12C renal
UO-31 renal = tested on: UO-31 renal
TK-10 renal = tested on: TK-10 renal
ACHN renal = tested on: ACHN renal
CAKI-1 renal = tested on: CAKI-1 renal
A498 renal = tested on: A498 renal
CCRF-CEM leukemia = tested on: CCRF-CEM leukemia
MOLT-4 leukemia = tested on: MOLT-4 leukemia
RPMI-8226 leukemia = tested on: RPMI-8226 leukemia
OVCAR-8 ovarian = tested on: OVCAR-8 ovarian
OVCAR-5 ovarian = tested on: OVCAR-5 ovarian
OVCAR-4 ovarian = tested on: OVCAR-4 ovarian
SK-OV-3 ovarian = tested on: SK-OV-3 ovarian
IGROV1 ovarian = tested on: IGROV1 ovarian
OVCAR-3 ovarian = tested on: OVCAR-3 ovarian
HS 578T breast = tested on: HS 578T breast
NCI/ADR-RES ovarian = tested on: NCI/ADR-RES ovarian

Compound | growth (SK-MEL-2 melanoma) | growth (EKVX NSCLC) | growth (SN12C renal) | growth (UO-31 renal) | growth (TK-10 renal) | growth (ACHN renal) | growth (CAKI-1 renal) | growth (A498 renal) | growth (CCRF-CEM leukemia) | growth (MOLT-4 leukemia) | growth (RPMI-8226 leukemia) | growth (OVCAR-8 ovarian) | growth (OVCAR-5 ovarian) | growth (OVCAR-4 ovarian) | growth (SK-OV-3 ovarian) | growth (IGROV1 ovarian) | growth (OVCAR-3 ovarian) | growth (HS 578T breast) | growth (NCI/ADR-RES ovarian)
COc1ccc(-c2cc(-c3ccc(OC)cc3)c3sc(=O)[nH]c3n2)cc1 | 103% | 86.6% | 73.7% | 53.4% | 89.8% | 93.7% | 76.8% | -1.41% (active) | 108% | 92.9% | 85.3% | 82.4% | 101% | 95.6% | 92.8% | 84.4% | 101% | 67.7% | 92.2%
CCCNCCC(C)=O | 118% | 89.6% | 102% | 92.4% | 101% | 106% | 106% | 94.2% | 107% | 112% | 108% | 106% | 101% | 107% | 116% | 118% | 116% | 89.9% | 100%
COc1cc(C2CC(=O)Nc3c2cnn3C)cc(OC)c1OC (stereo not given) | 113% | 119% | 114% | 90.7% | 117% | 108% | 106% | 113% | 114% | 102% | 112% | 103% | 109% | 113% | 95.1% | 108% | 106% | 111% | 105%
O=C(CCCN1CCC(O)(c2ccc(Br)cc2)CC1)c1ccc(F)cc1 | 100% | 91% | 72.8% | 45.6% | 96.6% | 72.5% | 82.1% | 82.2% | 63.8% | 60.3% | 73.4% | 79.3% | 80% | 64.7% | 86% | 74% | 90% | – | 74%
CC(C)=CC[C@@H]1CC2(CC=C(C)C)C(=O)C(OC3(C(=O)c4ccccc4)C(=O)C4(CC=C(C)C)C[C@@H](CC=C(C)C)C(C)(C)C(CC=C(C)C)(C4=O)C3=O)(C(=O)c3ccccc3)C(=O)C(CC=C(C)C)(C2=O)C1(C)C (stereo not given in full) | -46.8% (active) | 2.26% (active) | -17.9% (active) | -7.33% (active) | 3.06% (active) | 4.64% (active) | 11.5% | -58% (active) | 3.78% (active) | -11.9% (active) | -23% (active) | 1.06% (active) | 14.9% | 20.4% | 2.61% (active) | 15.5% | -9.05% (active) | 1.98% (active) | 5.81% (active)
O=C(/C=C/c1ccccc1)c1c[nH]c2ccccc2c1=O | 95.5% | 36.3% | 8.29% (active) | 4.93% (active) | 22.5% | 11.6% | 4.66% (active) | -6.19% (active) | -12.2% (active) | 9.81% (active) | -15.9% (active) | -13.3% (active) | 3.5% (active) | 42.1% | 11.6% | -11.5% (active) | -60.9% (active) | -18.8% (active) | 0.29% (active)
O=C(Nc1ccc(Br)cc1)c1ccc(Cl)c(Cl)c1 | 102% | 24% | 60.7% | 59.1% | 107% | 18.1% | 8.9% (active) | 65.7% | 1.53% (active) | 23.3% | -6.3% (active) | 89.3% | 72% | 28.8% | 63.7% | 66.7% | 16% | 79.6% | 36.6%
Fc1ccc(-c2nc(-c3ccc(-c4nc5ccc(F)cc5[nH]4)cc3)no2)cc1 | 102% | 85.1% | 84.3% | 84.4% | 119% | 71% | 81.3% | 79.6% | 74.9% | 94.8% | 88.1% | 86.5% | 94.7% | -8.43% (active) | 39.8% | 74.3% | 94.3% | 71.3% | 73.9%
COc1ccc(CC2c3cc(OC)c(OC)cc3CC[N+]2(C)CCC(=O)OCCCCCOC(=O)CC[N+]2(C)CCc3cc(OC)c(OC)cc3C2Cc2ccc(OC)c(OC)c2)cc1OC (stereo not given) | 98.7% | 101% | 81.2% | 66.2% | 124% | 97.1% | 87.4% | 66% | 94.1% | 80.4% | 96.3% | 96.5% | 103% | 89.8% | 110% | 102% | 95.9% | 93.4% | 78.1%
N#CCCn1cnc2c(N)ncnc21 | 106% | 104% | 94.2% | 116% | 114% | 94% | 97% | 112% | 96.7% | 92.1% | 101% | 96.5% | 98.4% | 107% | 99.6% | 125% | 109% | 99.5% | 109%
O=C1Nc2ccccc2/C1=C\c1nc(C2CCN(S(=O)(=O)c3ccc(F)cc3)CC2)n2ccccc12 | 17.8% | 63.3% | 46% | 68.2% | 60.1% | 55.6% | 57.8% | 82.9% | 95.1% | 100% | 94.3% | 18% | 88% | 13.6% | 57.8% | 57% | 58.6% | – | 17%
O=C(O)c1ccccc1Oc1cc(-c2ccco2)nc(OCCN2CCOCC2)n1 | 100% | 113% | 97.3% | 87.6% | 97.4% | 107% | 96.2% | 104% | 94.2% | 101% | 99.8% | 105% | 99.6% | 108% | 99.8% | 103% | 126% | 112% | 99.7%
COc1ccc2nc(-c3ccc(-c4noc(-c5ccc(Cl)cc5)n4)cc3)[nH]c2c1 | 100% | 91.2% | 77.7% | 55.8% | 120% | 77.9% | 92.1% | 90.7% | 57% | 79% | 101% | 74.1% | 92.6% | -25.9% (active) | 90.7% | 78.1% | 64.9% | 62.1% | 47.1%
O=C(/C=C/c1ccco1)c1ccccc1O | 108% | 104% | 102% | 87.5% | 122% | 102% | 99.3% | 106% | 76.5% | 118% | 92.4% | 104% | 101% | 106% | 115% | 104% | 97% | 120% | 97.7%
COc1ccc(C(=O)N2N=C(c3ccc(F)cc3)CC2c2cn(-c3ccccc3)nc2-c2ccccc2)cc1 (stereo not given) | 75.1% | 70.9% | 63% | 68.1% | 80.2% | 86.5% | 63.2% | 93.2% | 57.1% | 42.2% | 62% | 39.4% | 95.6% | 68.2% | 62% | 85% | 45.8% | 83.7% | 34.9%
C=C1C(=O)O[C@H]2[C@H]1CC/C(COC(=O)N[C@@H](Cc1c[nH]c3ccccc13)C(=O)OC)=C\CC[C@@]1(C)O[C@@H]21 | 41.3% | 55.4% | 33.4% | 41.3% | -23.2% (active) | 7.04% (active) | 29.7% | 91.9% | -12.3% (active) | -13.2% (active) | -14.2% (active) | – | 66% | 72.2% | 78.8% | 0.0104% (active) | -40.3% (active) | 77.8% | 88.2%
COC(=O)c1ccc2c(c1)nc(-c1ccc(Cl)cc1)n2-c1cc(C(C)(C)C)[nH]n1 | 31.6% | 78.3% | 79.1% | 41.9% | 86.6% | 75.4% | 50.4% | 21.8% | 45.2% | 41.8% | 56.8% | 83.1% | 121% | 81.4% | 104% | 54.2% | 41.9% | 53.3% | 14.2%
